Laboratory results reported in PubChem BioAssay (NCI).
This is part of a sample that, as a whole, favours compounds with a hit. Of some 79,000 tested, about 15% had one in any assay. Rule as the data show it: active = growth inhibition above about 70%; inactive = the rest.

Columns and labels:
[1] = NCI Yeast Anticancer Drug Screen. Data for the rad50 strain (AID 155);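 also: 0% = growth of vehicle-only cultures of the same strain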; details: S. cerevisiae rad50 strain growth inhibition; at 50.0 µM; active compounds read high
In short: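 Compounds were tested on a yeast strain with an engineered DNA damage repair alteration; the reported value is growth inhibition normalised to vehicle treatment.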

[2] = NCI Yeast Anticancer Drug Screen. Data for the mec2-1 strain (AID 157); details: S. cerevisiae mec2-1 strain, at 50.0 µM, active compounds read high
In short: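 Test agents were screened against the mec2-1 yeast strain, with defined DNA repair or cell cycle alteration. Growth was scored as inhibition against vehicle-only controls.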

[3] = NCI Yeast Anticancer Drug Screen. Data for the sgs1 mgt1 strain (AID 161);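 also: 0% = growth of cultures given vehicle only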; details: S. cerevisiae sgs1 mgt1 strain, at 50.0 µM, active compounds read high
In short: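 Inhibition of yeast growth, normalised to vehicle-treated controls, is reported for a strain bearing genetic alterations in DNA damage repair.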

[4] = NCI Yeast Anticancer Drug Screen. Data for the cln2 rad14 strain (AID 165);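 also: 0% = growth equal to vehicle treated cultures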; details: S. cerevisiae cln2 rad14 strain, at 50.0 µM, active compounds read high
In short: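 Growth of compound-exposed yeast (cln2 rad14 genotype) measured and expressed as inhibition relative to vehicle.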

[5] = NCI Yeast Anticancer Drug Screen. Data for the bub3 strain (AID 167); details: S. cerevisiae bub3 mutant strain, at 50.0 µM, active compounds read high
In short: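 Growth of a checkpoint-deficient yeast mutant is measured after compound exposure. Values represent inhibition relative to vehicle.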

[6] = NCI Yeast Anticancer Drug Screen. Data for the mlh1 rad18 strain (AID 175); details: S. cerevisiae mlh1 rad18 strain growth inhibition; at 50.0 µM; active compounds read high
In short: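 In this whole-cell yeast screen, a strain with altered DNA damage repair is challenged with compound, and its growth is measured against matched vehicle-treated controls.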

Measured: growth inhibition

COc1cc(C)cc(OC)c1/C=C/C(=O)O
inactive: [1] 8.4% | [2] 11.1% | [3] -8.6% | [4] -13.6% | [5] 1.75% | [6] 2.25%

COC(=O)C1CC(=C(C)C)CCC1=O (stereo unspecified)
inactive: [1] 11.1% | [2] 2.15% | [3] 0.4% | [4] 11.2% | [5] 8.7% | [6] -1.7%

Cc1c(-c2ccccc2)n[nH]c1-c1[nH]nc(-c2ccccc2)c1C
inactive: [1] -9.7% | [2] -16.9% | [3] -24.2% | [4] -15% | [5] -41.1% | [6] -19.1%

COc1ccc2nc(Cl)sc2c1
inactive: [1] 32.4% | [2] -17.6% | [3] 41.4% | [4] 21.4% | [5] 42.1% | [6] 13.6%

COc1ccc(OC)c(C2SCC(=O)N2c2nncs2)c1 (stereo unspecified)
inactive: [1] -19.8% | [2] 6% | [3] 15.2% | [4] -17.6% | [5] -8.7% | [6] 2.2%

N#Cc1c(O)cc(=O)n2c1[nH]c1ccccc12
inactive: [1] -15.2% | [2] -24.3% | [3] -22% | [4] -10.3% | [5] 10.5% | [6] -4.15%

COc1ccc(NC(C)=O)c(C(O)CCNC(C)=O)c1 (stereo unspecified)
inactive: [1] -14.1% | [2] -13.3% | [3] -25.9% | [4] -7.8% | [5] -40.1% | [6] -28.5%

O=C1NCCCC1CCO (stereo unspecified)
inactive: [1] -8.35% | [2] -3.65% | [3] -7.95% | [4] -3.65% | [5] 5.5% | [6] -3.85%

CC1(C)CS(=O)(=O)CC(C)(C)C(=O)C1=O
inactive: [1] -25.6% | [2] -19% | [3] -15% | [4] 5.45% | [5] -6% | [6] -3.4%

O=S(=O)(O)CNc1ccc(Cl)cc1
inactive: [1] 15.8% | [2] -12.7% | [3] 4.05% | [4] -29.7% | [5] -23.1% | [6] 4.05%

C=CCOC(=O)OC(C)C(=O)OCC=C (stereo unspecified)
inactive: [1] 27% | [2] 13.1% | [3] 15.4% | [4] 7.55% | [5] -2.25% | [6] -2.5%

Cc1cc(Cl)cc(CN(C)Cn2c(=O)cc[nH]c2=O)c1O
inactive: [1] 6.45% | [2] -7.65% | [3] 2.7% | [4] -31.9% | [5] 8.45% | [6] 2.2%

Cc1ccc(S(=O)(=O)N/N=C2/C(=N/NS(=O)(=O)c3ccc(C)cc3)c3cccc4cccc2c34)cc1
inactive: [1] 50% | [2] 11.4% | [3] 36.7% | [4] 8.3% | [5] 14.8% | [6] 11.3%

CCOC(=O)c1c(NN)n[nH]c1C
inactive: [1] 8.95% | [2] 13.2% | [3] 24.4% | [4] 4% | [5] 7.1% | [6] 8.85%

CC(C)CC(=O)C(C)C(C)C (stereo unspecified)
inactive: [1] 12.4% | [2] -1.85% | [3] 4.25% | [4] -4.25% | [5] 4% | [6] 1.5%

NC(CC1C=CC=CC1)C(=O)O (stereo unspecified)
inactive: [1] 0.6% | [2] 3.15% | [3] 8.35% | [4] -6% | [5] -4.05% | [6] -4.85%

CC(C)CCC(C)(C)O
inactive: [1] 45.9% | [2] 1.8% | [3] 16.1% | [4] -20.7% | [5] 9.95% | [6] 34.2%

CC1=C(C(=O)NCc2ccccc2)C(c2ccccc2C)C(C(=O)NCc2ccccc2)=C(C)N1
inactive: [1] 52.1% | [2] 26% | [3] 31.6% | [4] -10.9% | [5] 36% | [6] 25.4%

CNCC(=O)NC(CO)C(=O)NC(CO)C(=O)NC1C(C(N)=O)OC(n2ccc(N)nc2=O)C(O)C1O (stereo unspecified)
inactive: [1] 13.3% | [2] 10.3% | [3] 8.75% | [4] 38.5% | [5] 23.9% | [6] 24.3%

O=CNC(Cc1ccccc1)c1ccc(OCc2ccccc2)cc1 (stereo unspecified)
inactive: [1] 0.75% | [2] 5% | [3] 1.55% | [4] 31.1% | [5] 31.6% | [6] 16.9%

Cc1ccc(P(=S)(c2ccc(C)c3ccccc23)c2ccc(C)c3ccccc23)c2ccccc12
inactive: [1] -8.1% | [2] -6.3% | [3] -3.4% | [4] -8.7% | [5] 0.1% | [6] -4.9%
